The values below come from PubChem BioAssay AID1626 (SRMLSC, 2009).

Screen size: about 220,000 compounds; about 2,000 (0.91%) were called active. Roughly 2% stayed inconclusive and do not appear here. Cut-off read from the data, not from the text of the source: inconclusive = inhibition above about 80% without an active follow-up result; inactive = below that; test concentration not stated here. Not all results are given here. Potency and affinity values are given separately.

The assay can be described thus: M. tuberculosis H37Rv growth inhibitors, H37Rv strain (AID 1626).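 Note: bacteria incubated seven days before Alamar blue readout; 0% = bacteria only wells and 100% = bacteria with antibiotic wells.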 Particulars: hits give high values, concentration not given here.
By inhibition is commonly meant the change of the read-out against control, counted positive when it falls. In the case of `COc1ccc(-c2[nH]n(-c3ccc([N+](=O)[O-])cc3)c(=O)c2C=NCc2ccccc2)cc1`, the inhibition was -1.64% (inactive).

Turning to `C=CCC1(NC(C)c2ccccc2)CCCCC1` (stereo not given), the inhibition is -4.87% (inactive).

As to `O=C(Nc1ccc(-c2noc(COc3ccccc3Cl)n2)cc1)c1ccco1`, the inhibition is 0.69% (inactive).

Turning to `COc1cc(/C=C2/SC(=O)N(Cc3ccccc3Cl)C2=O)ccc1OCc1ccncc1`, the inhibition was 3.75% (inactive).

Take `COCCNC(=O)C(c1ccncc1)N(C(=O)c1sc(C)nc1C)c1cccc(C)c1` (stereo not given): the inhibition was -4.16% (inactive).

With `Cc1ccc(NC(=O)c2cc3c(=O)oc4ccc(C)cc4c3s2)nc1`, the inhibition was -3.16% (inactive).

Regarding `Cc1ccc2c(c1)CC1(CN2C)C(=O)NC(=O)N(CCc2ccccc2)C1=O` (stereo not given), the inhibition is -6.53% (inactive).

As for `Cc1oc(CC(C)C)cc1C(=O)Nc1cccc2ccccc12`, the inhibition is -8.7% (inactive).

In the case of `Cn1c(=O)[nH]c(=O)c2c1nc(SCC(=O)Nc1ccccc1)n2Cc1ccccc1`, the inhibition is 4.62% (inactive).

Regarding `CCn1c(-c2cccnc2Cl)nc2cc(Cl)c(Cl)cc21`, the inhibition is 13.1% (inactive).

For the compound `CCOCCCn1c(=S)[nH]c2cc(C(=O)N3CCN(C)CC3)ccc2c1=O`, the inhibition was -9.01% (inactive).

`CCc1ccc(NC2CC(=O)N(CCc3ccc(OC)c(OC)c3)C2=O)cc1` (stereo not given): the inhibition is 6.46% (inactive).

`O=C(/C=C/NNC(=O)c1ccc(Cl)cc1)c1ccccc1`: the inhibition was 2.77% (inactive).

Take `O=C(/C=C/Sc1ncn[nH]1)c1ccc(Cl)cc1`: the inhibition is 6.21% (inactive).

For `CCC(=O)NCCCc1nc(-c2ccccc2)no1`, the inhibition is -4.65% (inactive).

For `COc1ccccc1N1CCN(C(=O)Cn2nc3n(C)c4ccccc4n3c(=O)c2=O)CC1`, the inhibition was 0.2% (inactive).

In the case of `COc1ccccc1NCC(=O)n1nc(C)cc1C`, the inhibition is -3.99% (inactive).

`Cc1occc1-c1nnc(SCC(=O)Nc2ccccn2)o1`: the inhibition was 10% (inactive).

Turning to `O=C(CSc1nc2ccccc2o1)c1ccccc1`, the inhibition is 9.75% (inactive).

Consider `O=C(CSc1nc2ccccc2o1)Nc1ccccc1`, for which the inhibition was -0.33% (inactive).

Regarding `COc1ccc(CCNC(=O)CSc2nc3ccccc3o2)cc1`, the inhibition is 96.4% (inactive).

As for `Cc1occc1-c1nnc(SCC(=O)NCCc2ccccc2)n1Cc1ccccc1`, the inhibition was -7.81% (inactive).

Regarding `CCS(=O)(=O)c1ccc2oc(SCC(=O)NCCc3ccccc3)nc2c1`, the inhibition is 3.18% (inactive).

Regarding `O=C(CSc1nc2ccccc2o1)Nc1nncs1`, the inhibition was 2.93% (inactive).

As for `Cc1ccc(-c2csc(NC(=O)CSc3nc4ccccc4o3)n2)cc1`, the inhibition was 65.3% (inactive).

Take `Cc1ccc(NC(=S)Nc2cc(C)on2)cc1`: the inhibition is 4.76% (inactive).

`COc1ccc(NC(=O)C2CCCN(S(=O)(=O)c3cccc4nonc34)C2)cc1OC` (stereo not given): the inhibition is 0.88% (inactive).

In the case of `CCOC(=O)c1c(-c2ccc(C)s2)csc1N`, the inhibition is 3.65% (inactive).

On to `Cc1nc2c(C#N)cnn2c2c1CCNN2C`, for which the inhibition was -8.46% (inactive).

Regarding `COc1ccccc1-c1cc(C(=O)N2CCN(c3ccc(F)cc3)CC2)no1`, the inhibition is 4.4% (inactive).

For the compound `Cc1cccc(NC(=O)NNS(=O)(=O)c2ccc(F)cc2)c1`, the inhibition is 7.42% (inactive).

In the case of `O=C(CN1CCN(C(=O)c2ccco2)CC1)N1CCc2[nH]c3ccccc3c2C1`, the inhibition is 7.26% (inactive).

In the case of `COc1ccc(C2CC(=O)C3=C(C2)Nc2ncnn2C3c2ccccc2)cc1` (stereo not given), the inhibition is -8.64% (inactive).

With `O=C(CSc1nc2ccccc2o1)Nc1nc2ccccc2s1`, the inhibition is -3.19% (inactive).

Regarding `Cc1nnc(NC(=O)CSc2nc3ccccc3o2)s1`, the inhibition is -1.02% (inactive).

Regarding `Cc1ccccc1Cn1nnc(-c2ccc(C(=O)O)cc2)n1`, the inhibition was -5.85% (inactive).

With `N#Cc1cncc(-c2ccc3c(c2)OCCOCCOCCOCCOCCO3)n1`, the inhibition is 5.9% (inactive).

In the case of `Nc1nc(-c2ccc3c(c2)OCCO3)cs1`, the inhibition is 78.2% (inactive).

Consider `Cc1ccc(-n2ncc3c2ncn2c(C)nnc32)cc1C`, for which the inhibition is 14.5% (inactive).

As to `CC(C)(C)C(=O)Nc1ccc(-c2csnn2)cc1`, the inhibition is -0.28% (inactive).

With `NC(=O)c1ccc(-c2csnn2)cc1`, the inhibition is 0.58% (inactive).

With `Cc1ccc(NC(=O)C(C)OC(=O)c2ccc(NS(=O)(=O)c3ccc(F)c(F)c3)cc2)cc1` (stereo not given), the inhibition was -2.38% (inactive).

Take `Cc1nc2c(c(=O)n1CCC(C)C)c1nc3ccccc3nc1n2CC1CCCO1` (stereo not given): the inhibition was 2.15% (inactive).

With `CC1CCN(S(=O)(=O)c2cccc(-c3cn4cc(Cl)ccc4n3)c2)CC1`, the inhibition is -1.37% (inactive).

`O=C(O)CCN1C(=O)C2C3c4ccccc4C(c4ccccc43)[C@@H]2C1=O` (stereo not given in full): the inhibition is -2.72% (inactive).

`Cc1ccccc1-n1nc(C)c2c1N=C1C(Cl)=CC(Cl)=CN1C2c1ccc(C(=O)O)cc1` (stereo not given): the inhibition is -4.15% (inactive).

As for `CC(=O)Nc1ccc(NC2=Nc3ccccc3N3C2=Nc2c(c(C)nn2-c2ccccc2)C3c2ccccc2)cc1` (stereo not given), the inhibition was 75.1% (inactive).

For `CCCc1nnc(NC(=O)OCC)s1`, the inhibition is 4.01% (inactive).

With `CC(NC(=O)C1CC1)C(c1cccs1)N1CCOCC1` (stereo not given), the inhibition was 4.47% (inactive).

Turning to `O=C(CSc1nnc(Cc2ccccc2)o1)c1ccc(F)cc1`, the inhibition is 6.24% (inactive).

`Cn1c(NC(=O)/C=C/c2ccco2)cc(=O)n(C)c1=O`: the inhibition was -0.44% (inactive).

As for `Nc1c(C(=O)NC23CC4CC(CC(C4)C2)C3)sc2nc3c(c(C(F)(F)F)c12)CCC3`, the inhibition was -10.2% (inactive).

`COc1ccc(NC(=O)c2sc3nc(Cc4ccccc4)cc(C(F)(F)F)c3c2N)cc1OC`: the inhibition was 7.82% (inactive).

`CCNC(=S)Nc1sc2c(c1C#N)CCC(C)C2` (stereo not given): the inhibition is 9.49% (inactive).

Turning to `Cc1cc(C)cc(N2CN=C3SCC(=O)N3C2)c1`, the inhibition is 4.22% (inactive).

As to `CN(C)c1ccc(N2CN=C3SCC(=O)N3C2)cc1`, the inhibition is -6.22% (inactive).

Consider `O=C1CSC2=NCN(c3ccccc3)CN12`, for which the inhibition was 5.48% (inactive).

On to `Cc1ccc(N2CN=C3SCC(=O)N3C2)cc1C`, for which the inhibition is 73.8% (inactive).

With `O=C1CN(C(=S)Nc2ccc(OC(F)F)cc2)CCN1`, the inhibition was 5.94% (inactive).

As for `CCOc1cc(C=O)cc(Br)c1OCC(N)=O`, the inhibition is -0.11% (inactive).

Turning to `COc1ccc(/C(O)=C2/C(=O)C(=O)N(CCN3CCOCC3)C2c2cccnc2)cc1OC` (stereo not given), the inhibition was -6.27% (inactive).

For the compound `Cc1nc(CS(=O)c2ccc(Cl)cc2)cc(N2CCOCC2)n1` (stereo not given), the inhibition was 5% (inactive).

With `COCc1cc(Sc2ccc(Cl)cc2)nc(C)n1`, the inhibition is 18.1% (inactive).

Take `Cc1ccc2nsnc2c1S(=O)(=O)N1CCCC1`: the inhibition is -7.86% (inactive).

On to `CC(C)CCn1c(=O)c(C(=O)Nc2ccccc2S(N)(=O)=O)c(O)c2ccccc21`, for which the inhibition is -11.9% (inactive).

As to `CCCCCn1c(=O)c(C(=O)OCC)c(O)c2ccccc21`, the inhibition is -3.26% (inactive).

With `CCOC(=O)Cc1csc(NC(=O)c2c(O)c3c(n(CC(C)C)c2=O)CCCC3)n1`, the inhibition was 71.9% (inactive).

Turning to `CCCCCCCCn1c(=O)c(C(=O)OCC)c(O)c2ccccc21`, the inhibition was 7.93% (inactive).

With `O=c1cc(CN2CCCCC2)nc(C2CC2)[nH]1`, the inhibition is 3.51% (inactive).

Consider `Cc1ccc(C(=O)Nc2nccc(-c3cccs3)n2)cc1`, for which the inhibition is -6.72% (inactive).

As for `Oc1ccc(-c2nccc(-c3cccs3)n2)cc1`, the inhibition is -3.17% (inactive).

Consider `Cc1ccc(C(C)C)c(OCC(O)CN2CCN(CCO)CC2)c1` (stereo not given), for which the inhibition was 2.52% (inactive).

For `CN(C)/C=N/c1c(C#N)cnn1C`, the inhibition was -9.88% (inactive).

On to `O=C(O)c1ccc(CN2C(=O)c3ccccc3S2(=O)=O)cc1`, for which the inhibition was -3.5% (inactive).

Regarding `Cc1ccc(C(C#N)c2ccc3c(C(F)(F)F)cc(C(F)(F)F)nc3n2)cc1` (stereo not given), the inhibition was 12% (inactive).

Regarding `N#CC(c1ccccc1)c1ccc2c(C(F)(F)F)cc(C(F)(F)F)nc2n1` (stereo not given), the inhibition was -11.8% (inactive).

On to `Cc1ccc2nc(-c3cc(N)cc(N)c3)oc2c1`, for which the inhibition was 56.3% (inactive).

`CCc1ccc2oc(-c3cccc(N)c3)nc2c1`: the inhibition is 5.28% (inactive).

For the compound `Nc1cccc(-c2nc3cc(S(=O)(=O)c4ccc5oc(-c6cccc(N)c6)nc5c4)ccc3o2)c1`, the inhibition is -1.41% (inactive).

With `Cc1ccc2nc(-c3cccnc3)oc2c1`, the inhibition is -9.72% (inactive).

As for `Nc1ccc2oc(-c3cccc4ccccc34)nc2c1`, the inhibition was 4.7% (inactive).

Consider `CCc1ccc2oc(-c3cc(N)ccc3Cl)nc2c1`, for which the inhibition is 1.18% (inactive).

With `Cc1ccc(-c2nc3cc(N)ccc3o2)c(C)c1`, the inhibition is 8.94% (inactive).

On to `Cc1ccc(C)c(-c2nc3cc(N)ccc3o2)c1`, for which the inhibition is 77.1% (inactive).

On to `CC(C)CNS(=O)(=O)c1ccc(CCC(=O)Nc2cc(Cl)ccc2Oc2ccccc2)cc1`, for which the inhibition was 9.05% (inactive).

For the compound `CC(=O)Nc1cccc(Cn2cccn2)c1`, the inhibition was -6.83% (inactive).

For `Cc1ccc(C)c(S(=O)(=O)NC(Cc2c[nH]c3ccccc23)C(=O)O)c1` (stereo not given), the inhibition was -3.14% (inactive).

For the compound `Cc1ccc(N(C(=O)c2ccncc2)C2C=CS(=O)(=O)C2)cc1` (stereo not given), the inhibition is -9.29% (inactive).

Regarding `CCCCCCc1cc2cc(C(=O)NCc3ccccc3)c(=N)oc2cc1O`, the inhibition was -13.1% (inactive).

Regarding `CCCCCCc1cc2cc(C(N)=O)c(=N)oc2cc1O`, the inhibition is -2.17% (inactive).

`O=C1N=C(N2CCN(c3cccc4ccccc34)CC2)S/C1=C/c1cccs1`: the inhibition was 85.6% (inactive).

`O=C1N=C(N2CCN(c3ccccc3)CC2)S/C1=C/c1cccs1`: the inhibition was 50.8% (inactive).

As for `CCOc1ccc(NC(=O)NCCN2C(C)CCCC2C)cc1` (stereo not given), the inhibition was -2.64% (inactive).

With `N#Cc1c(NC(=O)CSCC(=O)O)sc2c1CCCC2`, the inhibition was -15.3% (inactive).

As to `COc1ccc2oc(C(=O)Nc3nc4ccccc4[nH]3)c(C)c2c1`, the inhibition was 51.1% (inactive).

In the case of `Cc1c(C(=O)Nc2ccncc2)oc2ccccc12`, the inhibition is -1.93% (inactive).

Regarding `O=C(Nc1nc2ccccc2[nH]1)c1ccccc1`, the inhibition was 19.3% (inactive).

For the compound `C/C(=N\Nc1nc2ccccc2[nH]1)c1cc2ccccc2o1`, the inhibition was 56.4% (inactive).

With `O=C(/C=C\c1ccc2c(c1)OCO2)Nc1nnc(SCC(=O)OCc2ccccc2)s1`, the inhibition is 20.4% (inactive).

Regarding `CCOc1ccc(OCC)c(S(=O)(=O)NC2CC(C)(C)NC(C)(C)C2)c1`, the inhibition is -3.13% (inactive).
